One assay concerns astro (control astrocytes). Kind of assay: Drug repurposing screens with cells derived from glioblastoma tumor samples (AID 1345199). For activity, negative = cell killing: % is set by controls: 0 for no effect and ±100 for the full control effect. Note: nearly all actives have a fitted effect of over 40% in size. Note: potency is the fitted concentration of half-maximal effect. Particulars: viability, ATP luminescence, 48 h; series mostly up to 45.9 µM. The method in brief: (§1)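 Four patient lines of CD133+ GBM neurospheres were screened at several concentrations; hits were retested in those lines plus three slower-growing GBM lines, using 48-hour treatment and ATP-based viability.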

Assay [1] can be described thus: P-glycoprotein substrates identified in KB-3-1 adenocarcinoma cell line, qHTS therapeutic library screen (AID 1346986). Note: nearly all actives have a fitted effect of over 60% in size.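 Note: potency is the fitted concentration of half-maximal effect; potency is for cytotoxicity meaning loss of cell viability.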 Conditions: KB-3-1 parental cells viability, CellTiter-Glo, 72 h; series mostly up to 44.5 µM. In outline: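 Counter-screen: cherry-picked hits retested in the KB pair and in HEK-293 pcDNA/MDR-19 cells ± tariquidar. Primary screen used 72 h CellTiter-Glo viability in KB-3-1 and KB-8-5-11.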
A general note: Quantitative high-throughput screening tests each substance at several concentrations.

Assay [2] is described as follows: qHTS to identify inhibitors of the type 1 interferon - major histocompatibility complex class I in skeletal muscle: primary screen against the NCATS Mechanism Interrogation Plate v5.0 (MIPE) Libary (AID 1347411).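 For activity change, negative = inhibition: plate controls were vehicle for no effect and reference inhibitor for full effect.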 Note: nearly all actives have a fitted effect of over 65% in size. Note: potency is the fitted concentration of half-maximal effect. Conditions: iHSKM cells + IFN-b, HiBiT-tagged MHC-I luminescence, 24 h; series mostly up to 45.8 µM. In outline:
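Cells were genome-edited human myoblasts carrying a HiBit tag on endogenous HLA-B. They were treated with IFN-beta (4.0 ng/ml) and titrated compounds (top 46 uM) for 24 hrs before lytic HiBiT detection.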

Assay [3] in a line: qHTS assay to identify inhibitors of the type 1 interferon - major histocompatibility complex class I in skeletal muscle: Counter screen cell viability and HiBit confirmation (AID 1347412). For activity change, negative = inhibition: % is set by controls: 0 for no effect and ±100 for the full control effect. Note: nearly all actives have a fitted effect of over 60% in size. Note: potency is the fitted concentration of half-maximal effect. Conditions: iHSKM muscle cells + IFN-b, HiBiT or CellTiter-Glo, 24 h, HiBiT. In outline:
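Myoblasts (C25cl48, HLA-B HiBiT) seeded in medium without dexamethasone, IFN-b 4 ng/ml added except unstimulated columns; 1 hr later compounds pinned (12-pt 1:3, top 46 uM final). Incubated 24 hrs, lysed 10 min, luminescence measured.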

Assay [4] is described as follows: qHTS Assay for Identifying Gametocytocidal Compounds (AID 743244).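 Note: % is set by controls: 0 for no effect and ±100 for the full control effect; actives lower the fluorescent signal which means gametocytes are killed.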 Particulars: P. falciparum 3D7 stage III-V gametocytes, alamarBlue, 72 h; max response: active compounds read low. In outline:
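P. falciparum 3D7 stage III–V gametocytes (20,000 cells/well) were exposed to compounds for 72 h at 37 °C, 5% CO2. AlamarBlue was then added for 24 h; decreased resorufin fluorescence (Ex 525/Em 598 nm) indicated loss of viability.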

A short description of assay [5]: Drug repurposing screens with cells derived from glioblastoma tumor samples (AID 1345199). For activity, negative = cell killing: % is set by controls: 0 for no effect and ±100 for the full control effect. For all read-outs here: nearly all actives have a fitted effect of over 40% in size. Note: potency is the fitted concentration of half-maximal effect. Conditions: GBM patient neurospheres viability, ATP luminescence, 48 h; for Potency: tumour line A. The method in brief:
as §1

For assay [6], the system named is Zika virus NS2B-NS3 protease. Kind of assay: Primary screen GU AMC qHTS for Zika virus inhibitors (AID 1347154).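 For activity change, negative = inhibition: 0% = no-inhibitor control and -100% = no-enzyme control.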 Note: nearly all actives have a fitted effect of over 70% in size. Note: potency is the fitted concentration of half-maximal effect. Conditions: Zika NS2B-NS3 unlinked protease, AMC fluorogenic substrate; series mostly up to 54.1 µM. The method in brief:
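Fluorogenic AMC-substrate cleavage by noncovalent NS2B-NS3 protease complex (25 nM, pH 8.0 Tris buffer with Tween 20) followed for 15 minutes at room temperature (~20% conversion). Percent inhibition from ex340/em450 signal change, fitted by 4-parameter Hill equation.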

The nature of assay [7]: Primary qHTS for small molecule stabilizers of the endoplasmic reticulum resident proteome: Secreted ER Calcium Modulated Protein (SERCaMP) assay (AID 1508630). Note: % is set by controls: 0 for no effect and ±100 for the full control effect. Conditions: SH-SY5Y GLuc-SERCaMP (Gaussia luciferase released on ER calcium loss) secretion, thapsigargin, luminescence; series mostly up to 38.4 µM. The method in brief:
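GLuc-SERCaMP-expressing SH-SY5Y cells, pretreated 16 h with compound, are challenged with thapsigargin to empty ER calcium stores; after 4 h, coelenterazine is added directly to the medium and luminescence is imaged.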

The mark [8] stands for this setting: at 45.9 µM (top of the series), tumour line B.
[9] abbreviates: at 46.1 µM (top of the series), tumour line C.

This note sets out measurements from PubChem BioAssay (NCATS).

Results filed as inconclusive are left out. A number with no mark means an inactive call. Active and inactive are the calls of the source. Calls come from the whole dose curve; as a rule, active = well fitted curve in the direction sought with a large enough effect; inconclusive = small, poorly fitted or top-dose-only effect, or another doubt; inactive = no such curve, though single readings can be large; an effect the other way counts as inactive or inconclusive.

Regarding `C=C1C(=O)O[C@H]2[C@H]1CC/C(C)=C\CC[C@@]1(C)O[C@@H]21`, the Potency in the assay on astro was 20 µM (active).
Take `CC(C)C(N)C(=O)OCC(CO)OCn1cnc2c(=O)[nH]c(N)nc21` (centres undefined): the Potency result in assay [1] and in assay [2] was “inactive” throughout.
`N#C/C(=C(\N)Sc1ccc(N)cc1)c1ccccc1C(F)(F)F`: the Potency result in assay [1] is “inactive”.
For `COc1cc(OC)cc(N(CCNC(C)C)c2ccc3ncc(-c4cnn(C)c4)nc3c2)c1`, the Potency was 10.3 µM (active) in assay [1], 13.1 µM (active) in assay [2] and 17.6 µM (active) in assay [3].
`CN1CCN(Cc2ccc(Nc3ncc(Cl)c(Nc4ccccc4S(=O)(=O)N(C)C)n3)cc2)CC1`: the values for the Potency in assay [1] and in assay [2] were 0.0596 µM (active) and 0.151 µM (active), respectively.
Take `CCOC(=O)CCC(=O)O[C@H]1[C@H](O[C@@H]2[C@@H](C)[C@H](O[C@H]3C[C@@](C)(OC)[C@@H](O)[C@H](C)O3)[C@@H](C)C(=O)O[C@H](CC)[C@@](C)(O)[C@H](O)[C@@H](C)C(=O)[C@H](C)C[C@@]2(C)O)O[C@H](C)C[C@@H]1N(C)C`: in assay [4], the max response was -6.05%. Also, the activity, negative = cell killing in assay [5] (setting [8]) is -6.36%; in assay [5] (at 45.9 µM (top of the series), tumour line D) it was -16.9%; in assay [5] (setting [9]) it was 1.07%. In addition, in assay [5], the Potency was 35.5 µM (active). In addition, the Potency result in the assay with astro is “inactive”.
With `O=c1[nH]ccc2c(S(=O)(=O)N3CCCNCC3)cccc12`, the Potency result in assay [1] is “inactive”. Further, in assay [6], the Potency was 26.7 µM (active).
Take `C#C[C@]1(OC(C)=O)CC[C@H]2[C@@H]3CCC4=CC(=O)CC[C@@H]4[C@H]3CC[C@@]21C`: the max response in assay [4] was -3.45%. The activity, negative = cell killing in assay [5] (setting [8]) is -16%; in assay [5] (setting [9]) it was -23.2%. The Potency in assay [5] was 35.5 µM (active).
With `C=CC(=O)c1ccc2ccccc2c1`, the Potency result in assay [1], in assay [6] and in assay [7] was “inactive” throughout.
Consider `Clc1ccc2ncc(-c3cccc(NC4CCNCC4)n3)n2c1`, for which the Potency in assay [1] is 3.66 µM (active).
`N#Cc1ccc(-c2c(-c3ncn[nH]3)sc(N3CCOCC3)c2C#N)c(F)c1`: the Potency in assay [1] was 2.06 µM (active). Also, the activity change, negative = inhibition in assay [3] (at 45.9 µM (top of the series)) is -34.7%.
Turning to `CC(=O)Nc1ccc(C(=O)NC(C)(C)C)cc1`, the Potency entry in assay [1] and in assay [2] was “inactive” each time.
